# Reference: PubChem BioAssay (Tox21)
# Several values for one entry are separate records, joined by “and”; a condition that tells them apart may be missing. Equal entries are not always repeated. Results filed as inconclusive are left out. Where a call stands in place of a potency, no number is given. Some compounds were tested as several samples or in several runs, with calls that do not always agree. Activity calls are given as the source filed them. Unless noted, calls come from the whole dose curve; as a rule, active = well fitted curve in the direction sought with a large enough effect in the repeat runs; inconclusive = weak or mixed curves; inactive = no such curve, though single readings can be large; an effect the other way counts as inactive or inconclusive.
# What was measured:
# [1] = target: Retinoic acid receptor RXR-alpha (Homo sapiens) (UniProt P19793); experiment: qHTS assay to identify small molecule agonists of the RXR signaling pathway (AID 1159527; calls by dose curve; note: nearly all actives have a fitted effect of over 35% in size; note: potency is the fitted concentration of half-maximal effect)
# Retinoic acid receptor RXR-alpha (Homo sapiens), sequence (P19793 whole entry, looked up): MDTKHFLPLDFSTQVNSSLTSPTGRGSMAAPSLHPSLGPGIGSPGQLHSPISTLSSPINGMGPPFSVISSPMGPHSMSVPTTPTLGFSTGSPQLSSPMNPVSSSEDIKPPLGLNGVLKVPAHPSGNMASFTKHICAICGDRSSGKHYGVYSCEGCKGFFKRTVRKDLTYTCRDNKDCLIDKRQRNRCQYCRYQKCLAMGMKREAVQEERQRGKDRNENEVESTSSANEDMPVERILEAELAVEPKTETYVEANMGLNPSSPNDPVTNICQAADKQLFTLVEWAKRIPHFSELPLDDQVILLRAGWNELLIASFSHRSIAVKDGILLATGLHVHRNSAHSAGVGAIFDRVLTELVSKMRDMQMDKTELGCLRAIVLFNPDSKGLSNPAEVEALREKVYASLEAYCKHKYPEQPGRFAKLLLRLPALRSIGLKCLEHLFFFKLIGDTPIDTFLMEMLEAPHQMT
# In short: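 qHTS of the Tox21 10K library in GeneBLAzer RXR-alpha HEK 293T cells carrying a beta-lactamase reporter […]; 16 hr treatment, 9-cis retinoic acid as agonist control, FRET read-out.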
# [2] = qHTS assay to identify small molecule agonists of the RXR signaling pathway - cell viability counter screen (AID 1159529); note: series mostly up to about 77 µM; nearly all actives have a fitted effect of over 50% in size
# In short: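 Cell viability is measured by CellTiter-Glo luminescence, 30 min at room temperature, in wells already read for beta-lactamase. Engineered HEK 293T cells (RXR-alpha-UAS-bla) are dosed 16 hr at 37 C. Tetraoctyl ammonium bromide serves as positive control.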
# [3] = qHTS assay to identify small molecule antagonists of the retinoid acid receptor (RAR) signaling pathway - cell viability counter screen (AID 1159551); note: nearly all actives have a fitted effect of over 35% in size
# In short: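 Viability of C3RL4 cells is quantified from ATP by luminescence after 6 h treatment at 37 C with compounds and 1 uM retinol.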
# [4] = qHTS assay to identify small molecule antagonists of the retinoic acid receptor (RAR) signaling pathway (AID 1159552; note: nearly all actives have a fitted effect of over 50% in size)
# In short: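 Quantitative HTS in C3RL4 RARE-luciferase reporter cells. Compounds were added with 1 uM (final) retinol; luminescence was read after 6 hr.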
# [5] = qHTS assay to identify small molecule antagonists of the estrogen related receptor (ERR) signaling pathway - cell viability counter screen (AID 1224818); note: series mostly up to about 46 µM
# In short: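 Cytotoxicity check run alongside the ERR antagonist screen: cells exposed to test compounds 17.5 h at 37 C, viability taken as CellTiter-Fluor fluorescence intensity.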
# [6] = qHTS assay to identify small molecule antagonists of the estrogen related receptor (ERR) signaling pathway (AID 1224819;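 note: luminescence from an ERR-driven luciferase reporter measured with One-Glo reagent; series mostly up to about 46 µM; nearly all actives have a fitted effect of over 50% in size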)
# In short: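 ERR reporter cells were plated at 2,000 cells/well and left 6 h at 37 C/5% CO2 before pin-tool transfer of compounds in DMSO. After 18 h at 37 C, One-Glo was added and luminescence was read 30 min later at room temperature.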
# [7] = qHTS assay to identify small molecule agonists of the estrogen related receptor (ERR) signaling pathway (AID 1224820)
# In short: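 Luminescence readout (One-Glo, 30 min RT) from NTP-supplied ERR cell line exposed to compounds for 18 h at 37 C. Cells seeded 2,000 per well and pre-incubated 6 h before pin-tool compound transfer.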
# [8] = test system: estrogen-related receptor alpha (ERRalpha) with PGC-1alpha coactivator, human; experiment: qHTS assay to identify small molecule antagonists of the estrogen related receptor signaling pathway with the pleiotropic PPARgamma coactivator (PGC) (AID 1224821; calls by dose curve;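 note: series mostly up to about 46 µM; lower luminescence signal means antagonism of PGC/ERR signalling; nearly all actives have a fitted effect of over 50% in size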)
# In short: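 PGC/ERR reporter cells; 6 h pre-incubation 37 C/5% CO2; pin-tool compound in DMSO, 18 h 37 C; One-Glo added, 30 min RT; luminescence read. qHTS antagonist mode.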
# [9] = qHTS assay to identify small molecule antagonists of the estrogen related receptor signaling pathway with the pleiotropic PPARgamma coactivator (PGC) cell viability counter screen (AID 1224822; note: series mostly up to about 46 µM)
# In short: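 Viable cell signal (CellTiter-Fluor, 30 min, 37 C/5% CO2) was measured in PGC/ERR cells after a 17.5 h compound incubation.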
# [10] = qHTS assay to identify small molecule agonists of the estrogen related receptor signaling pathway with the pleiotropic PPARgamma coactivator (PGC) (AID 1224823)
# In short: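 Luminescence readout (One-Glo, 30 min RT) from PGC/ERR cell line treated 18 h at 37 C with pin-tool-delivered DMSO compound solutions; cells plated 6 h before dosing. Quantitative HTS format.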
# [11] = qHTS assay to identify small molecule antagonists of the estrogen related receptor (ERR) signaling pathway from Tox21 library - cell viability counter screen (AID 1224834); note: nearly all actives have a fitted effect of over 30% in size
# In short: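 In this quantitative HTS format, ERR cells receive compounds in DMSO and are incubated for 17.5 h at 37 C. Live-cell protease activity is then detected with CellTiter-Fluor.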
# [12] = target: Luciferin 4-monooxygenase (Photinus pyralis) (UniProt P08659); experiment: qHTS assay to identify small molecule inhibitors of firefly luciferase (AID 1224835); note: nearly all actives have a fitted effect of over 25% in size; note: potency is the fitted concentration of half-maximal effect; for activity change, negative = inhibition: series mostly up to about 120 µM
# Luciferin 4-monooxygenase (Photinus pyralis), sequence (P08659 whole entry, looked up): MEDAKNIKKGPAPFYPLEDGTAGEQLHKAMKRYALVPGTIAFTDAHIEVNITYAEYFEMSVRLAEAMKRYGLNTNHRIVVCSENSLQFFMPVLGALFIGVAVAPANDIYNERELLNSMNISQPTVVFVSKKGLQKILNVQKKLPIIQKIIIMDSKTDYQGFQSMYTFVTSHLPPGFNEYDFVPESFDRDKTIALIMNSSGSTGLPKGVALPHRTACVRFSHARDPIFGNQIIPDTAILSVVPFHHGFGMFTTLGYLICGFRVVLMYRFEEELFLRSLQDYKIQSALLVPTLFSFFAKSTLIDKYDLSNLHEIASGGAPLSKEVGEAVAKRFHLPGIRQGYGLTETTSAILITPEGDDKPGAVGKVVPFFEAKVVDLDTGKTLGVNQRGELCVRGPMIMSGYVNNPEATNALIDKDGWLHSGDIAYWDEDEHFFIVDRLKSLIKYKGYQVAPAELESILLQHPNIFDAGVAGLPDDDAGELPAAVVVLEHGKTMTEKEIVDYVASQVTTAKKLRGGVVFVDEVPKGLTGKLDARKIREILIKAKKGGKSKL
# In short: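 Inhibition of purified Photinus luciferase is measured by luminescence. Substrate levels (D-luciferin, ATP) sit at their KM values. Each compound is tested in a concentration series.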
# [13] = qHTS assay to identify small molecule agonists of the constitutive androstane receptor (CAR) signaling pathway - cell viability counter screen (AID 1224836); note: series mostly up to about 92 µM; nearly all actives have a fitted effect of over 45% in size
# In short: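 Counter screen multiplexed with the CAR reporter readout: HepG2 cells co-transfected with hCAR and the CYP2B6-2.2kb construct receive a 15-concentration compound series and 0.75 uM PK11195 (final), then CellTiter-Fluor fluorescence is read after 23 h.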
# [14] = qHTS assay to identify small molecule antagonists of the constitutive androstane receptor (CAR) signaling pathway - cell viability counter screen (AID 1224837); note: series mostly up to about 92 µM; nearly all actives have a fitted effect of over 45% in size
# In short: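 In quantitative HTS format, compounds at 15 concentrations were applied to HepG2 cells double-transfected with hCAR and CYP2B6-2.2kb under 50 nM CITCO stimulation; live-cell protease activity was read after 23 hr via CellTiter-Fluor.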
# [15] = qHTS assay to identify small molecule antagonists of the estrogen related receptor signaling pathway with the pleiotropic PPARgamma coactivator (PGC) from Tox21 10K library - cell viability counter screen (AID 1224840; active = well fitted cell-killing curve with a large enough effect in the repeat runs, not every such curve was filed as active; note: nearly all actives have a fitted effect of over 40% in size)
# In short: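 Viability counter screen, PGC/ERR cells: 17.5 h compound exposure at 37 C, CellTiter-Fluor fluorescence endpoint.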
# [16] = qHTS assay to identify small molecule agonists of the estrogen related receptor signaling pathway with the pleiotropic PPARgamma coactivator (PGC) from Tox21 10K library (AID 1224842); note: nearly all actives have a fitted effect of over 15% in size
# In short: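 Luminescence from One-Glo (30 min, room temperature) measured after PGC/ERR cells had 18 h at 37 C with pinned compound (23 nL in DMSO). Cells had been seeded at 2,000 per well and pre-incubated 6 h.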
# [17] = qHTS assay to identify small molecule agonists of the retinoic acid receptor (RAR) signaling pathway (AID 1159553)
# In short: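 Compounds dissolved in DMSO were pinned onto C3RL4 cells seeded the previous day, and plates were held 6 hr at 37 C. RARE-driven luciferase output was then read by luminescence.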
# [18] = target: Nuclear receptor subfamily 1 group I member 3 (Homo sapiens) (UniProt Q14994); experiment: qHTS assay to identify small molecule antagonists of the constitutive androstane receptor (CAR) signaling pathway (AID 1224838); note: nearly all actives have a fitted effect of over 40% in size
# Nuclear receptor subfamily 1 group I member 3 (Homo sapiens), sequence (Q14994 whole entry, looked up): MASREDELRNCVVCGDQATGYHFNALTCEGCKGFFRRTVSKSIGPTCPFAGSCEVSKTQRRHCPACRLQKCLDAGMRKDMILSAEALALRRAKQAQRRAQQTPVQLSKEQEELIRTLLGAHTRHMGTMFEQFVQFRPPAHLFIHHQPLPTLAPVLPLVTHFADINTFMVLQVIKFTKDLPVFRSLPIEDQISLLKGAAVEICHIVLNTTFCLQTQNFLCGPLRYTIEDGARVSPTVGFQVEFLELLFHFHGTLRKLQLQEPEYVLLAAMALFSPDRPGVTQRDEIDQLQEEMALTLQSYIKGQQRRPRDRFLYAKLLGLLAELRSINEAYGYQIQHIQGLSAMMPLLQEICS
# In short: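 CITCO-stimulated (50 nM final) HepG2 cells stably transfected with hCAR and CYP2B6-2.2kb luciferase were exposed to compounds at 15 concentrations for 24 h at 37 C/5% CO2. A luciferase reagent was added and luminescence recorded after 30 min.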
# [19] = target: Nuclear receptor subfamily 1 group I member 3 (Homo sapiens) (UniProt Q14994); experiment: qHTS assay to identify small molecule agonists of the constitutive androstane receptor (CAR) signaling pathway (AID 1224839); note: nearly all actives have a fitted effect of over 15% in size; note: potency is the fitted concentration of half-maximal effect; for activation: series mostly up to about 92 µM
# In short: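 A 15-concentration quantitative screen uses HepG2 cells co-transfected stably with human CAR and CYP2B6-2.2kb reporter. Treatment lasts 24 h with 0.75 uM PK11195 final present; ONE-Glo luminescence is the signal.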
# [20] = qHTS assay to identify small molecule antagonists of the estrogen related receptor signaling pathway with the pleiotropic PPARgamma coactivator (PGC) from Tox21 10K library (AID 1224841; call rule not given here)
# In short: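 In the PGC/ERR line, DMSO solutions of test chemicals are pin-delivered to 2,000 cells/well six hours after dispensing. Following eighteen hours' incubation, One-Glo reagent is added and luminescence recorded.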
structure (smiles),measurement,setting,value
O=C(O)CN(CCOCCOCCN(CC(=O)O)CC(=O)O)CC(=O)O,activation,[1],10% [at 0.29 µM] (inactive)
same,"activity change, negative = cytotoxicity",[2],-0.722% [at 0.29 µM] (inactive)
same,"activity change, negative = cytotoxicity",[3],0.187% [at 0.349 µM] (inactive)
same,"activity, negative = inhibition",[4],12.3% [at 0.349 µM] (inactive)
same,outcome,[5],inactive
same,outcome,[6],inactive
same,outcome,[7],inactive
same,outcome,[8],inactive
same,outcome,[9],inactive
same,outcome,[10],inactive
same,"viability change, negative = cytotoxic",[11],1.46% [at 0.349 µM] (inactive)
same,"activity change, negative = inhibition",[12],0.561% [at 0.435 µM] (inactive)
same,"viability change, negative = cytotoxic",[13],-0.739% [at 0.349 µM] (inactive)
same,"activity change, negative = cytotoxicity",[14],4% [at 0.349 µM] (inactive)
same,"viability change, negative = cytotoxic",[15],-9.4% [at 0.349 µM] (inactive)
same,activation,[16],-0.694% [at 0.349 µM] (inactive)
O=C(O)COc1nn(Cc2ccccc2)c2ccccc12,Potency,[1],inactive
same,Potency,[2],inactive
same,outcome,[3],inactive
same,Potency,[4],inactive
same,Potency,[17],inactive
same,Potency,[12],inactive
same,Potency,[13],inactive
same,Potency,[18],inactive
same,Potency,[19],inactive
same,Potency,[20],inactive
same,outcome,[16],inactive
O=C1CCCN1C1CCCCC1,Potency,[1],inactive
same,Potency,[2],inactive
same,outcome,[3],inactive
same,Potency,[4],inactive
same,Potency,[17],inactive
same,Potency,[12],inactive
same,Potency,[13],inactive
same,Potency,[18],inactive
same,Potency,[19],inactive
same,Potency,[15],inactive
same,Potency,[20],inactive
same,outcome,[16],inactive
COC(=O)c1c(Cl)c(Cl)c(C(=O)OC)c(Cl)c1Cl,Potency,[1],inactive and 5.49 µM (active)
same,Potency,[2],inactive
same,outcome,[3],inactive
same,outcome,[5],inactive
same,outcome,[6],inactive
same,outcome,[7],inactive
same,outcome,[8],inactive
same,outcome,[9],inactive
same,outcome,[10],inactive
same,Potency,[11],inactive
same,Potency,[12],inactive
same,Potency,[13],inactive
same,Potency,[14],inactive
same,Potency,[18],inactive
same,Potency,[19],54.5 µM (active) and 8.63 µM (active)
same,Potency,[20],inactive
same,outcome,[16],inactive
CN1C(=O)N(C)C(O)C1O (centres undefined),Potency,[1],inactive
same,Potency,[2],inactive
same,outcome,[3],inactive
same,Potency,[4],inactive
same,Potency,[11],inactive
same,Potency,[12],inactive
same,Potency,[13],inactive
same,Potency,[14],inactive
same,Potency,[18],inactive
same,Potency,[15],inactive
same,Potency,[20],inactive
same,outcome,[16],inactive
CC1(C)C(O)C(C)(C)C1O (centres undefined),Potency,[1],inactive
same,Potency,[2],inactive
same,outcome,[3],inactive
same,Potency,[4],inactive
same,Potency,[11],inactive
same,Potency,[12],inactive
same,Potency,[13],inactive
same,Potency,[14],inactive
same,Potency,[19],inactive
same,Potency,[15],inactive
same,Potency,[20],inactive
same,outcome,[16],inactive
N[C@@H](C(=O)N[C@@H]1C(=O)N2C(C(=O)O)=C(Cl)CS[C@H]12)c1ccccc1,activation,[1],3.92% [at 6.98 µM] (inactive)
same,"activity change, negative = cytotoxicity",[2],16.6% [at 6.97 µM] (inactive)
same,"activity change, negative = cytotoxicity",[3],2.73% [at 8.39 µM] (inactive)
same,"activity, negative = inhibition",[4],-6.75% [at 8.39 µM] (inactive)
same,"viability change, negative = cytotoxic",[11],3.31% [at 8.39 µM] (inactive)
same,"activity change, negative = inhibition",[12],-5.09% [at 10.5 µM] (inactive)
same,"viability change, negative = cytotoxic",[13],0.971% [at 8.39 µM] (inactive)
same,"activity change, negative = cytotoxicity",[14],8.33% [at 8.39 µM] (inactive)
same,activation,[19],-1.38% [at 8.39 µM] (inactive)
same,"viability change, negative = cytotoxic",[15],10.3% [at 8.39 µM] (inactive)
same,activation,[16],-0.0958% [at 8.39 µM] (inactive)
O=C1CC2CC1C1CCCC21 (centres undefined),Potency,[1],inactive
same,Potency,[2],inactive
same,outcome,[3],inactive
same,Potency,[4],inactive
same,Potency,[11],inactive
same,Potency,[12],inactive
same,Potency,[13],inactive
same,Potency,[14],inactive
same,Potency,[18],inactive
same,Potency,[15],inactive
same,Potency,[20],inactive
same,outcome,[16],inactive
Cc1cnc(NS(=O)(=O)c2ccc(N)cc2)nc1,Potency,[1],inactive
same,Potency,[2],inactive
same,outcome,[3],inactive
same,Potency,[4],inactive
same,Potency,[12],inactive
same,Potency,[13],inactive
same,Potency,[14],inactive
same,Potency,[18],inactive
same,Potency,[19],inactive
same,outcome,[16],inactive
CC(C)(c1ccc(O)cc1)c1ccc(O)cc1,Potency,[2],inactive
same,outcome,[3],inactive
same,Potency,[4],inactive
same,Potency,[17],inactive
same,outcome,[5],inactive
same,outcome,[6],inactive
same,outcome,[7],inactive
same,outcome,[8],inactive
same,outcome,[9],inactive
same,outcome,[10],inactive
same,Potency,[12],39.5 µM (active) and 36.2 µM (active)
same,Potency,[13],inactive
same,Potency,[14],inactive
same,Potency,[18],inactive
same,Potency,[19],30.3 µM (active) and 11.1 µM (active)
same,outcome,[16],inactive
